These results are taken from PubChem BioAssay (NCATS).

Holding throughout (experiment): Primary qHTS to identify gynecologic anti-cancer compounds using libraries of approved drugs and bioactive compounds (AID 1345084); further: nearly all actives have a fitted effect of over 55% in size
(Quantitative high-throughput screening tests each substance at several concentrations.)

The subject of one experiment is C33A. The conditions noted are these: Gynecologic cancer cell panel viability, ATPlite luminescence, 48 h; series mostly up to 57.5 µM. The method in brief:
(§1)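 Cytotoxicity screen measuring ATP content by luciferase luminescence. Each compound is applied at five concentrations for 48 h at 37 C with 5% CO2.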
On the technique in general: In ATP-based viability assays light output follows the ATP content of the culture.

For the next experiment, the system named is CASKI. As to conditions: Gynecologic cancer cell panel viability, ATPlite luminescence, 48 h; series mostly up to 57.5 µM. Put shortly: as §1
Another experiment concerns Es-2. As to conditions: Gynecologic cancer cell panel viability, ATPlite luminescence, 48 h; series mostly up to 57.5 µM. The method in brief:
as §1

Another experiment deals with HeLa. As to conditions: Gynecologic cancer cell panel viability, ATPlite luminescence, 48 h; series mostly up to 57.5 µM. The method in brief: as §1
In another experiment the test system is Hek293T. The conditions noted are these: Gynecologic cancer cell panel viability, ATPlite luminescence, 48 h, control line for the selectivity index; series mostly up to 57.5 µM. The method in brief:
as §1

For a further experiment, the system named is JEG-3. The conditions noted are these: Gynecologic cancer cell panel viability, ATPlite luminescence, 48 h; series mostly up to 57.5 µM. The method in brief: as §1
The test system of the next experiment is OV90. The conditions noted are these: Gynecologic cancer cell panel viability, ATPlite luminescence, 48 h; series mostly up to 57.5 µM. Put shortly:
as §1

The next experiment concerns PA-1. The conditions noted are these: Gynecologic cancer cell panel viability, ATPlite luminescence, 48 h; series mostly up to 57.5 µM. Put shortly: as §1
Another experiment concerns CAOV3. The conditions noted are these: Gynecologic cancer cell panel viability, ATPlite luminescence, 48 h; series mostly up to 57.5 µM. Put shortly:
as §1

Molecules are shown by their SMILES. Results filed as inconclusive are left out. A number with no mark means an inactive call. Active and inactive are the calls of the source. The call rests on the fitted dose curve; in most records, active means well fitted cell-killing curve with a large enough effect; inconclusive means small, poorly fitted or top-dose-only effect, or effect the other way; inactive means flat fitted curve, though single readings scatter.
On the % scale 0 is the no-effect control and ±100 the full control effect; potency means the concentration at half of the fitted maximal effect.

Consider `Cc1ccc(NC(=O)C2(c3ccc4c(c3)OC(F)(F)O4)CC2)nc1-c1cccc(C(=O)O)c1`, for which the Potency result in the experiment on C33A, in the experiment on CASKI, with Es-2, in the experiment on HeLa, in the experiment on Hek293T and in the experiment with JEG-3 was “inactive” in each case. Besides, the Potency result with OV90 and in the experiment with PA-1 was “inactive” in each case.
For `O=C(c1ccc(Nc2nccc(-c3cc4ccccc4s3)n2)cc1)N1CCC(N2CCCC2)CC1`, the Potency entry in the experiment with C33A, with CASKI, in the experiment on Es-2, with HeLa, in the experiment with Hek293T and in the experiment on JEG-3 was “inactive” each time. Moreover, the Potency entry in the experiment with OV90 was “inactive”.
Regarding `COc1c(OCCCN2CCOCC2)ccc2c3n(c(=NC(=O)c4cnc(N)nc4)nc12)CCN3`, the Potency is 0.316 µM (active) in the experiment with C33A, 0.112 µM (active) in the experiment with CASKI, 1 µM (active) with HeLa and 0.631 µM (active) with PA-1. The activity change, negative = cytotoxicity with CAOV3 is -27.2% [at 11.6 µM].
Consider `Cc1ccc2nc(NC(=O)CSc3nc4c(c(=O)n3-c3ccccc3)SCC4)sc2c1`, for which the Potency entry in the experiment on C33A, in the experiment with CASKI, in the experiment on Es-2, in the experiment with HeLa, with Hek293T and in the experiment with JEG-3 was “inactive” each time. In addition, the Potency entry with OV90 and with PA-1 was “inactive” each time.
With `Cc1ccc(C(=O)Nc2ccc(CN3CCN(C)CC3)c(C(F)(F)F)c2)cc1C#Cc1cnc2cccnn12`, the Potency was 25.1 µM (active) in the experiment with C33A; 14.1 µM (active) with CASKI; 8.91 µM (active) in the experiment with Es-2; 11.2 µM (active) in the experiment with HeLa; 15.8 µM (active) in the experiment with OV90; 8.91 µM (active) with PA-1.
`Cc1ccc(C(N)=O)cc1Nc1nccc(-c2cn(C(C)C)c3cnccc23)n1`: the Potency in the experiment on C33A is 3.16 µM (active); in the experiment with CASKI, 17.8 µM (active); in the experiment with HeLa, 25.1 µM (active); in the experiment on Hek293T, 17.8 µM (active); in the experiment on OV90, 17.8 µM (active). In addition, the Potency result with JEG-3 is “inactive”.
`COc1cc2c(Oc3ccc(-c4cnc(Nc5ccc(F)cc5)n(C)c4=O)cc3F)ccnc2cc1OCCCN1CCOCC1`: the Potency entry in the experiment on C33A, with CAOV3, in the experiment with CASKI, with Hek293T, with JEG-3 and in the experiment on OV90 was “inactive” each time.
Consider `N#CCNC(=O)c1ccc(-c2ccnc(Nc3ccc(N4CCOCC4)cc3)n2)cc1`, for which the Potency result in the experiment with C33A, in the experiment with CASKI and in the experiment with HeLa was “inactive” in each case. Also, the Potency in the experiment with PA-1 was 14.1 µM (active).
As for `COc1ccc(F)c(F)c1C(=O)c1cnc(NC2CCN(S(C)(=O)=O)CC2)nc1N`, the Potency with C33A was 10 µM (active); with CASKI, 10 µM (active); in the experiment with Es-2 it was 3.16 µM (active); in the experiment on HeLa it was 2.82 µM (active); in the experiment with Hek293T it was 3.55 µM (active); in the experiment on PA-1 it was 2.51 µM (active).
Regarding `COc1cc2c(NC3CCN(C(C)C)CC3)nc(C3CCCCC3)nc2cc1OCCCN1CCCC1`, the Potency in the experiment with C33A is 28.2 µM (active); in the experiment with CAOV3 it was 6.31 µM (active); in the experiment on CASKI it was 20 µM (active); in the experiment on JEG-3 it was 10 µM (active); with OV90, 11.2 µM (active); in the experiment with PA-1 it was 31.6 µM (active).
With `c1nc2nc(Nc3ccc(N4CCOCC4)cc3)nc(NC3CCCCC3)c2[nH]1`, the Potency entry in the experiment with C33A, in the experiment on Es-2, in the experiment on Hek293T and in the experiment on OV90 was “inactive” each time. In the experiment on HeLa, the Potency was 2.82 µM (active).
Turning to `O=C(Nc1cn[nH]c1-c1nc2ccc(CN3CCOCC3)cc2[nH]1)NC1CC1`, the Potency with C33A was 14.1 µM (active); in the experiment on CASKI, 2 µM (active); with Es-2, 14.1 µM (active); with Hek293T, 7.94 µM (active); in the experiment with OV90 it was 11.2 µM (active); in the experiment with PA-1, 8.91 µM (active).
On to `CC(C)CC(=O)Nc1n[nH]c2c1CN(C(=O)C1CCN(C)CC1)C2(C)C`, for which the Potency with C33A was 6.31 µM (active); with Es-2 it was 7.08 µM (active); with HeLa it was 3.16 µM (active); with Hek293T it was 3.98 µM (active); in the experiment with OV90, 7.94 µM (active); in the experiment with PA-1, 0.447 µM (active). For the same compound, the Potency entry in the experiment on JEG-3 is “inactive”.
On to `O=C(O)C1(Cc2cccc(Nc3nccs3)n2)CCC(Oc2cccc(Cl)c2F)CC1` (configuration not stated), for which the Potency entry in the experiment on C33A, in the experiment with CASKI, in the experiment with Es-2, with Hek293T, with JEG-3 and in the experiment on OV90 was “inactive” throughout. In the experiment on HeLa, the Potency is 6.31 µM (active).
In the case of `CC1(O)CC(c2nc(-c3ccc4ccc(-c5ccccc5)nc4c3)c3c(N)nccn23)C1` (configuration not stated), the Potency result in the experiment with C33A, in the experiment on CASKI, with Es-2, in the experiment on Hek293T, in the experiment on JEG-3 and in the experiment on OV90 was “inactive” each time. Moreover, in the experiment on PA-1, the Potency result was “inactive”.
With `CCn1nnc2c(N3CCOCC3)nc(-c3ccc(NC(=O)Nc4ccc(C(=O)N5CCN(C)CC5)cc4)cc3)nc21`, the Potency result in the experiment on C33A is “inactive”. Also, the Potency in the experiment on CASKI was 0.251 µM (active); in the experiment on Es-2 it was 1.12 µM (active); with Hek293T, 0.631 µM (active); with PA-1 it was 0.398 µM (active).
`Nc1cc(C(F)(F)F)c(-c2cc(N3CCOCC3)nc(N3CCOCC3)n2)cn1`: the Potency in the experiment on C33A was 15.8 µM (active); in the experiment on CASKI it was 3.55 µM (active); in the experiment on Es-2, 6.31 µM (active); with HeLa, 3.98 µM (active); in the experiment on Hek293T it was 3.16 µM (active); in the experiment with JEG-3, 7.94 µM (active). The results for the Potency in the experiment with OV90 and with PA-1 were 10 µM (active) and 6.31 µM (active), respectively.
For the compound `Cc1cc(CN2CCN(c3c(Br)cnc4nc(-c5ccc(N6CCN(C)CC6)cc5)[nH]c34)CC2)no1`, the Potency result with C33A, in the experiment with CASKI, with Es-2, in the experiment with Hek293T, with JEG-3 and in the experiment with OV90 was “inactive” in each case. The Potency with HeLa is 1.58 µM (active).
For the compound `COc1ccc(C(=O)CC2(O)C(=O)Nc3c(Cl)ccc(Cl)c32)cc1` (configuration not stated), the Potency result in the experiment with C33A, with CAOV3 and with OV90 was “inactive” each time. The results for the Potency with HeLa and in the experiment on PA-1 were 14.1 µM (active) and 8.91 µM (active), respectively.
Consider `C=CC(=O)N1CCC[C@@H](n2nc(-c3ccc(Oc4ccccc4)cc3)c3c(N)ncnc32)C1`, for which the Potency result in the experiment on C33A, with CASKI, in the experiment with Es-2, with HeLa, in the experiment on Hek293T and in the experiment with JEG-3 was “inactive” each time. The Potency entry with OV90 and in the experiment on PA-1 was “inactive” in each case.
Turning to `COC(=O)Nc1nc2ccc(C(=O)c3ccc(F)cc3)cc2[nH]1`, the Potency entry with C33A, in the experiment on CAOV3 and in the experiment on OV90 was “inactive” each time. Further, the Potency with Es-2 is 8.91 µM (active); in the experiment on HeLa, 3.98 µM (active); in the experiment on PA-1, 2 µM (active).
Turning to `NC1(Cc2ccc(Cl)cc2)CCN(c2ncnc3[nH]ccc23)CC1`, the Potency in the experiment on C33A and in the experiment on Hek293T was 10 µM (active) throughout. Further, the Potency result in the experiment with CASKI, in the experiment with Es-2, in the experiment on HeLa and in the experiment with PA-1 was “inactive” in each case.
In the case of `CC(C)c1nn(-c2c(Cl)cccc2Cl)c2nc(Cc3ccc(OCCO)cc3)[nH]c(=O)c12`, the Potency is 0.282 µM (active) with C33A, 0.501 µM (active) in the experiment with CASKI and 0.251 µM (active) in the experiment on PA-1.
With `COc1ccc2c(c1)CC[C@@H](CN(C)CC(=O)O)[C@H]2c1ccccc1`, the Potency entry with C33A, in the experiment on CASKI, in the experiment on Es-2, with HeLa, in the experiment with Hek293T and in the experiment with JEG-3 was “inactive” each time. Further, the Potency entry with OV90 and in the experiment on PA-1 was “inactive” throughout.
For `O=C(Nc1cc(C(F)(F)F)cc(C(F)(F)F)c1)c1cc(Cl)ccc1O`, the Potency was 3.16 µM (active) in the experiment with C33A; 3.55 µM (active) in the experiment with CASKI; 5.01 µM (active) in the experiment on Es-2; 2.24 µM (active) in the experiment with HeLa; 2.51 µM (active) in the experiment on Hek293T; 8.91 µM (active) in the experiment with OV90. The Potency in the experiment with PA-1 was 1.58 µM (active).
